Results published in PubChem BioAssay AID720488 (Milwaukee Institute for Drug Discovery, 2013).
“And” between values parts separate entries of the source, which are not always exact repeats. Identical values can stand only once. The campaign covered roughly 16,000 compounds. About 960 (6%) were called active. Many of the other results were omitted from the sample, so actives are more common in it than they were. Values without a mark were called inactive.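 The calls were made as follows: active = compound fluorescence over control fluorescence at most 0.8, a quencher, or at least a set upper limit, an enhancer; inactive = ratio between 0.8 and the set upper limit.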

Assay: Cy5 fluorescence quenchers or enhancers, artefact control for HCV NS3 helicase inhibitor project, biochemical, ChemBridge library, Cy5 readout (AID 720488)
Details: Cy5-dT15 DNA with NS3h, at 100 µM, actives lie on both sides, signal over control mean, under 1 quenches

| Structure (SMILES) | fluorescence interference ratio |
| --- | --- |
| CN(C)/C=C(/Cl)C=C1C(=O)c2ccccc2C1=O | 0.757 (active) |
| CCOC(=O)c1ccc(NC2C=CS(=O)(=O)C2)cc1 (stereo unspecified) | 0.986 |
| CCOC(=O)c1ccccc1NC(=O)/C(=C/c1cccc([N+](=O)[O-])c1)NC(=O)c1ccccc1 | 1.01 |
| CCOCCOCCC(C(=O)O)P(=O)(c1ccccc1)c1ccccc1 (stereo unspecified) | 0.631 (active) |
| O=[N+]([O-])c1cccc(S(=O)(=O)NCc2ccccn2)c1 | 1.05 |
| O=C(Nc1cc([N+](=O)[O-])ccc1O)c1ccc(C(=O)Nc2cc([N+](=O)[O-])ccc2O)cc1 | 1.24 (active) |
| Cc1cc(C)c(NC(=O)C(=O)NCC(C)O)c(C)c1 (stereo unspecified) | 1.01 |
| C=CCOC(=O)C1=C(C)NC(C)=C(C(=O)OCC=C)C1c1cccs1 | 0.9 |
| Nc1ccc(Sc2ccccc2[N+](=O)[O-])cc1 | 0.899 |
| COC(=O)C1=C(O)/C(=C\c2ccccc2C(F)(F)F)N=C1C | 0.891 |
| NC(=NS(=O)(=O)c1ccccc1)c1ccc(Cl)cc1 | 1.06 |
| O=C1C2C3C=CC(C3)C2C(=O)N1/N=C\c1cccc(I)c1 (stereo unspecified) | 0.959 |
| COc1ccc(C(=O)COc2cc3c(C(=O)OC(C)C)c(C)oc3cc2Br)cc1 | 1 |
| Cc1ccc(-c2cc(NC(=O)c3cccs3)n[nH]2)cc1 | 0.923 |
| Cc1ccc(OCC(=O)Nc2cc([N+](=O)[O-])ccc2Cl)cc1 | 1.03 |
| CC(=O)c1cccc(NC(=O)c2ccc(N(Cc3ccc(Cl)cc3)S(C)(=O)=O)cc2)c1 | 0.635 (active) |
| O=C(NCc1cccs1)c1cc2n(n1)C(C(F)(F)F)CC(c1ccc(Cl)c(Cl)c1)N2 (stereo unspecified) | 1.05 |
| CCN1C(=O)/C(=C\c2cn(Cc3ccc(F)cc3)c3ccccc23)SC1=S | 1.07 |
| O=C(NC(=S)Nc1ccc([N+](=O)[O-])cc1O)c1ccc(Br)cc1 | 0.952 |
| CCN(CC)c1ccc(N2C(=O)/C(=C/c3ccc4c(c3)OCO4)SC2=S)cc1 | 1.12 |
| Cc1cccc(N=C2NC(=O)/C(=C\c3ccc([N+](=O)[O-])cc3)S2)c1C | 0.748 (active) |
| CCn1c(-c2ccc(OC)cc2)n[nH]c1=S | 1 and 1.01 |
| CCOC(=O)c1ccc(NC(=O)c2cc(OCC)cc(OCC)c2)cc1 | 1.01 |
| Cc1cccc(NS(=O)(=O)c2ccc([N+](=O)[O-])cc2)n1 | 0.931 |

| Structure (SMILES) | fluorescence interference ratio |
| --- | --- |
| CC(C)Oc1ccc(/C=C(/NC(=O)c2ccccc2)C(=O)Nc2ccccc2)cc1 | 1.01 |
| COc1ccc(C(=O)/C=C/Nc2ccc(S(=O)(=O)N=C(N)N)cc2)cc1OC | 0.963 |
| CC(=O)Nc1ccc(NC(=S)NC(=O)/C=C/c2ccccc2)cc1 | 1.07 |
| COCCCNC(=O)CN(c1ccc(OC)cc1OC)S(=O)(=O)c1ccc(C)cc1 | 1.23 (active) |
| CCOC(=O)c1ccc(NC(=O)c2ccccc2OC)cc1 | 0.661 (active) |
| O=C(CCN1C(=O)/C(=C/c2ccccc2)SC1=S)Nc1cccc(Cl)c1 | 1.04 |
| CC1(C(=O)Nc2ccccc2Cl)CC2c3ccccc3C1c1ccccc12 (stereo unspecified) | 0.972 |
| CCc1ccccc1NC(=O)/C(=C/c1ccccc1)c1ccccc1 | 0.606 (active) |
| C=C(C)Cn1c(-c2ccc([N+](=O)[O-])cc2)n[nH]c1=S | 1.03 |
| Cc1cccc(N=C2NC(=O)CS2)c1C | 1 |
| Cc1ccc(N2C(=O)C3C4c5ccccc5C(C)(c5ccccc54)C3C2=O)cc1 (stereo unspecified) | 0.929 |
| COc1ccc(C2=NN(C(C)=O)C(c3ccccc3)C2)cc1 (stereo unspecified) | 1.05 |
| O=C(NCCCN1CCOCC1)C(=O)Nc1ccc(F)cc1 | 1.06 |
| Cc1cc(OCC(=O)Nc2c(C)cccc2C)ccc1Cl | 0.96 |
| CC(=O)Nc1ccc(N2C(=O)C3C4CC(=O)C(c5ccccc54)C3C2=O)cc1 (stereo unspecified) | 0.654 (active) |
| COC(=O)c1c(C)oc2ccc(OCC(=O)c3ccccc3)cc12 | 0.818 |
| O=C1/C(=C\c2cn(Cc3ccccc3F)c3ccccc23)SC(=S)N1c1ccc([N+](=O)[O-])cc1 | 0.998 |
| COC(=O)c1cc(NC(=O)COc2ccc([N+](=O)[O-])cc2)cc(C(=O)OC)c1 | 1.05 |
| COc1ccc(CCNc2cc(N3CCOCC3)ccc2[N+](=O)[O-])cc1OC | 0.856 |
| S=C1NC(c2ccccc2)=NCN1c1ccc(Br)cc1 | 0.684 (active) |
| CC(C)(C)N1C(=O)NC(=O)C(=Cc2cccs2)C1=O | 1.01 |
| O=C(CSc1nnc(-c2ccc(Br)cc2)o1)OCc1ccccc1 | 0.95 |
| O=C(Nc1ccc(Oc2ccccc2)cc1)c1ccco1 | 0.978 |
| O=C(CSc1ncc(-c2ccccc2)[nH]1)Nc1ccc(Br)cc1 | 0.959 |

| Structure (SMILES) | fluorescence interference ratio |
| --- | --- |
| COc1ccc(Cl)cc1C(=O)N1CCN(c2cccc(Cl)c2)CC1 | 0.934 |
| Cc1cc(C(N)=O)c(-c2ccccc2)o1 | 1.04 |
| O=C(Nc1ccncc1)c1cc2ccccc2o1 | 0.446 (active) |
| CCOC(=O)c1ccc(NC(=O)CN(c2cccc([N+](=O)[O-])c2)S(=O)(=O)c2ccccc2)cc1 | 0.663 (active) |
| CCOC(=O)CSc1nnc(-c2cccc(Br)c2)o1 | 1.15 |
| CC(=O)c1cccc(N2C(=O)C3C4C=CC(C5CC45)C3C2=O)c1 (stereo unspecified) | 0.66 (active) |
| COc1ccc(N(CC(=O)Nc2ccc(C(C)C)cc2)S(=O)(=O)c2ccc(C)cc2)c(OC)c1 | 1.04 |
| CN(C(=O)COc1ccc2ccccc2c1)c1ccccc1 | 1.02 |
| COc1cccc(C2C(C(=O)Nc3ccccc3)=C(C)N=c3s/c(=C\c4c[nH]c5ccccc45)c(=O)n32)c1 (stereo unspecified) | 1.04 |
| CCN1C(=O)/C(=C\c2ccc(OCc3ccccc3Cl)cc2)SC1=S | 0.997 |
| Oc1cccc(Nc2nc(-c3ccc(Br)cc3)cs2)c1 | 0.941 |
| CC(=O)c1ccc(NC(=O)c2c(Cl)cccc2Cl)cc1 | 1.03 |
| O=C(COC(=O)C1CCCN1C(=O)OCc1ccccc1)c1ccc(-c2ccccc2)cc1 (stereo unspecified) | 1.04 |
| O=C(NC(=S)Nc1ccc(-c2nc3cc(Cl)ccc3o2)cc1)c1ccco1 | 2.04 (active) |
| CC(C)N1C(=O)/C(=C/c2ccc(O)cc2)SC1=S | 0.867 |
| COc1ccc(NC(=O)C(=O)NCc2ccccn2)c(OC)c1 | 1.03 |
| CCc1ccc(N2C(=O)/C(=C/c3cc(C)n(-c4cccnc4)c3C)C(=O)NC2=S)cc1 | 1.1 |
| COc1ccc(C2=CC=C(c3ccc(OC)cc3)C2)cc1 | 0.865 |
| COc1ccc(Br)cc1C(=O)Nc1cccc(-c2nc3ccccc3[nH]2)c1 | 0.978 |
| COc1ccc(C(=O)Nc2ccccc2)cc1NC(=O)C(C)Oc1ccccc1 (stereo unspecified) | 0.898 |
| Cc1ccc(OCC(=O)NC(C)C)cc1 | 1.11 |
| CCOC(=O)NCc1ccc(N(C)C)cc1 | 0.963 |
| N#Cc1c(N)nc2sc(C(=O)Nc3ccccc3)c(N)c2c1-c1ccco1 | 1.21 (active) |
| COCCOC(=O)c1c(C)oc2ccc(OCC(N)=O)cc12 | 1.05 |

| Structure (SMILES) | fluorescence interference ratio |
| --- | --- |
| O=C(/C=N/O)NCCCNCc1ccccc1 | 1.03 |
| Cn1cnc2c1c(=O)n(Cc1ccc(F)cc1)c(=O)n2C | 1.12 |
| S=C(Nc1ccccc1)Nc1ccccc1NC(=S)Nc1ccccc1 | 1.03 |
| CCOC(=O)C1=C(C)N=c2s/c(=C/c3ccc(C(=O)OC)cc3)c(=O)n2C1c1ccc(OC(C)=O)cc1 (stereo unspecified) | 1.07 |
| COc1ccc(C(=O)Nc2nc3ccc(C)cc3s2)cc1Br | 1.23 (active) |
| O=C(Nc1c(F)cc(F)cc1Br)c1cc2n(n1)C(C(F)(F)F)CC(c1ccc(Cl)cc1)N2 (stereo unspecified) | 1.04 |
| CNC(=O)C1CC(=O)N(c2ccc(F)cc2)C1 (stereo unspecified) | 1.11 |
| O=C(CCN1C(=O)/C(=C/c2cccs2)SC1=S)NC12CC3CC(CC(C3)C1)C2 | 0.998 |
| CC(C)(C)NC(=O)CN(c1cccc(C(F)(F)F)c1)S(C)(=O)=O | 1.05 |
| CCC1=NN(C(=O)c2cccc(Br)c2)C(O)(c2ccc(C)cc2)C1 (stereo unspecified) | 0.942 |
| COc1ccc(NC(=O)c2cccc(Cl)c2Cl)cc1OC | 0.784 (active) |
| CN(C)c1ccc(/C=C2/SC(=S)N(c3ccc(F)cc3)C2=O)cc1 | 1.06 |
| Cc1ccc(/C=C/C(=O)Nc2cccc([N+](=O)[O-])c2)o1 | 0.895 |
| O=C(NC(=S)Nc1ccc2oc(-c3ccc(Br)cc3)nc2c1)c1ccco1 | 1.09 |
| O=C(Nc1ccc([N+](=O)[O-])cc1)C1CC(=O)N(c2ccc(Cl)cc2)C1 (stereo unspecified) | 0.885 |
| CCNC(=O)NC1C(NC(=O)NCC)N(C)C(=O)N1C (stereo unspecified) | 0.995 |
| O=C(Nc1ccc(OC(F)(F)F)cc1)c1nn2c(c1Br)NC(c1cccs1)CC2C(F)(F)F (stereo unspecified) | 1 |
| CCOC(=O)c1ccc(-n2c(C)cc(/C=N\n3cnnc3)c2C)cc1 | 1.03 |
| O=C1OC(c2ccc(F)cc2)=N/C1=C\c1ccc2c(c1)OCO2 | 1.09 |
| CCC(C)c1ccc(NC(=O)c2ccc([N+](=O)[O-])cc2)cc1 (stereo unspecified) | 1.06 |
| CC(=O)CC(=O)Nc1ccc2c(c1)OCCO2 | 1.13 |
| N#Cc1c(SCC(=O)c2ccc(Cl)cc2)nc2c(c1-c1ccco1)CCCC2 | 0.953 |
| CCOc1cc(/C=C(\C#N)c2nc3ncc(Br)cc3[nH]2)ccc1O | 0.791 (active) |
| CCOc1ccccc1NC(=O)Cc1ccccc1 | 1.03 |
